Among the data in PubChem BioAssay (NCATS) are outcome, Potency and max response values, retold here.

The nature of experiment [1]: Cellular Toxicity (caspase-3) SHSY5Y (AID 657). Put shortly: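 Cells plated and incubated 5 h at 37 °C, dosed over a concentration range, incubated 16 h, then given Caspase-Glo 3/7 reagent for 1 h at room temperature before luminescence reading. Staurosporine (10 uM) defined full stimulation.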
The nature of experiment [2]: Cellular Toxicity (caspase-3) BJ (AID 658).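 Note: 0% = DMSO basal and 100% = 10 µM staurosporine.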 A digest of the protocol:
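Luminescent aminoluciferin-substrate cleavage reports caspase 3/7 activity in normal human BJ fibroblasts after 16 hr compound exposure at 37 °C. Normalized to DMSO (basal) and 10 uM staurosporine (100%); AC50 from Hill fit of concentration-response.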

Experiment [3] is described as follows: Cellular Toxicity (caspase-3) N2a (AID 665).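 Note: compound exposure lasted 16 h at 37 °C before readout.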 Put shortly:
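Mouse N2a neuroblastoma cells (1500/well) were treated with compounds for 16 h at 37 °C, then caspase-3/7 activity was read by Caspase-Glo luminescence after 1 h at room temperature. Data were normalized to DMSO and 10 uM staurosporine; AC50 from Hill fits.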

The nature of experiment [4]: Cellular Toxicity (caspase-3) Renal Proximal Tubule (AID 667).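 Note: cells exposed to compound for 16 hours at 37 °C before detection; 0% = DMSO basal and 100% = 10 µM staurosporine.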 Put shortly: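 In qHTS format, rat primary proximal tubule cells seeded at 1000 per well are exposed to compounds for 16 hours at 37 °C. An increase in Caspase-Glo 3/7 luminescence indicates caspase activation.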
The nature of experiment [5]: MultiTox-Fluor Cytotoxicity Assay - LYMP1-001 - Dead Cells (AID 946). A digest of the protocol:
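Cytotoxicity as increased dead-cell protease fluorescence (bis-AAF-R110, 485/520 nm), read 60 min after MultiTox-Fluor reagent. Human lymphoblastoid line exposed 16 h; Hill-fitted AC50, with DMSO as 0% and 15 uM tetraoctylammonium bromide as 100%.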

A short description of experiment [6]: Cell Viability - LYMP1-002 - Assay at 16 hr (AID 948).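 Note: 0% = DMSO alone and full effect = 92 µM tetraoctylammonium bromide.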 A digest of the protocol: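 Acute cytotoxicity is scored as a concentration-dependent fall in intracellular ATP in a human lymphoblastoid line (LYMP1-002) after 16 hr compound exposure at 37 C, measured by luciferase luminescence.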
A short description of experiment [7]: MultiTox-Fluor Cytotoxicity Assay - LYMP1-003 - Dead Cells (AID 961). Note: nearly all actives have a fitted effect of over 70% in size. A digest of the protocol:
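Dead-cell protease release, detected as bis-AAF-R110 fluorescence at 485/520 nm, was measured in LYMP1-003 cells after 16 h compound treatment at 37 C. AC50 values came from Hill-modeled qHTS curves normalized to DMSO (0%) and 15 uM tetraoctylammonium bromide (100%).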

Experiment [8] can be described thus: Cell Viability - LYMP1-003 - Assay at 24 hr (AID 963).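 Note: plate controls were DMSO only for no effect and tetraoctylammonium bromide positive control for full effect.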 A digest of the protocol: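 Human lymphoblastoid LYMP1-003 cells (2500/well) were rested 5 hr at 37 C, then exposed to compounds in complete medium for 24 hr at 37 C. Cellular ATP was quantified by CellTiter-Glo luminescence, and AC50 values came from Hill fits of concentration-response data.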
Experiment [9] is described as follows: Cell Viability - LYMP2-003 (AID 965).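 Note: cells exposed to compounds for 24 h before reading; 0% = DMSO only and full effect = 92 µM tetraoctylammonium bromide; nearly all actives have a fitted effect of over 50% in size.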 A digest of the protocol: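 Acute cytotoxicity is scored as a concentration-dependent drop in intracellular ATP, measured by luciferase luminescence in human lymphoblastoid cells treated for 24 hours at 37 C. AC50 values derive from Hill-equation modelling.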
Experiment [10] is described as follows: Cell Viability - LYMP2-019 (AID 973). Note: nearly all actives have a fitted effect of over 55% in size. Note: potency is the fitted concentration of half-maximal effect. Put shortly: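 Human lymphoblastoid cells were seeded at 2500 cells/well, preincubated 5 hr at 37 C, then exposed to compounds for 24 hr at 37 C in complete medium. Intracellular ATP was measured by CellTiter-Glo luminescence; AC50 from Hill fits.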
The nature of experiment [11]: Cell Viability - LYMP2-012 (AID 982).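 Note: cellular ATP by luciferase luminescence where a drop means cytotoxicity; cells exposed to compound for one day before reading; 0% = DMSO only and full loss = 92 µM tetraoctylammonium bromide; nearly all actives have a fitted effect of over 55% in size.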
The nature of experiment [12]: Cell Viability - LYMP2-016 (AID 984). Note: % is set by controls: 0 for no effect and ±100 for the full control effect; nearly all actives have a fitted effect of over 55% in size. Put shortly: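 Acute toxicity in a Coriell human lymphoblastoid line is scored as loss of intracellular ATP over 24 h of treatment in complete medium. CellTiter-Glo signal is fitted across concentrations with the Hill equation to give AC50.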
A short description of experiment [13]: Cell Viability - LYMP1-002 - Assay at 24 hr (AID 993). Note: % is set by controls: 0 for no effect and ±100 for the full control effect. Put shortly:
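Human lymphoblastoid LYMP1-002 cells, 2500/well in complete medium, were treated with compounds for 24 h at 37 C; intracellular ATP was read by CellTiter-Glo luminescence. AC50 values came from Hill-equation fits of qHTS concentration-response data.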

Experiment [14] in a line: Cell Viability - LYMP1-002 - Assay at 40 hr (AID 994).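 Note: 0% = DMSO only and full inhibition = 92 µM tetraoctylammonium bromide; nearly all actives have a fitted effect of over 60% in size.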 A digest of the protocol:
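Human lymphoblastoid cells, 2500/well in complete medium, were preincubated 5 hr at 37 C, then exposed to compounds for 40 hr at 37 C. Intracellular ATP was read by CellTiter-Glo luminescence after 30 min at room temperature; AC50 from Hill-equation fits.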

Experiment [15] in a line: qHTS Assay for Identification of Small Molecule Inducers of Hypoxia Response (AID 2120; active = well fitted curve in the direction sought with a large enough effect in the signal ratio, with a control signal flat, not every such curve was filed as active; the % refers to the signal ratio; note: 0% is about no effect). A digest of the protocol:
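HRE-beta-lactamase reporter in CellSensor HRE-bla ME-180 cells, 2500 cells/well in Opti-MEM with 0.5% dialyzed FBS; compounds tested as titration series, 17 h at 37 degrees C. CCF4 substrate 2.5 h at room temperature; AC50 from 460/530 nm ratio.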

Experiment [16] has as its target Peroxisome proliferator-activated receptor alpha (Homo sapiens) (UniProt Q07869). In words: qHTS assay for small molecule agonists of the peroxisome proliferator-activated receptor alpha (PPARalpha) signaling pathway (AID 651778). Note: % of control where 0% means no effect. The note with it: PathHunter PPARalpha complementation, chemiluminescence, 6 h; hits give high values. Put shortly:
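Cells plated at 2,000/well and held overnight at 37 C, 5% CO2, then compound added by pin tool for 6 hr; after PathHunter detection reagent and 60 min at room temperature, chemiluminescence from enzyme complementation was read.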
For orientation: qHTS replaces the single test concentration by a dilution series.

Experiment [17] in a line: qHTS assay for cell viability of HEK293 cells (AID 743288). Note: % is set by controls: 0 for no effect and ±100 for the full control effect; nearly all actives have a fitted effect of over 50% in size. The conditions noted are these: ATP luminescence (CellTiter-Glo), 18 h, hits give low values. Put shortly: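 The Tox21 protocol used parental HEK293 cells treated for 18 h at 37 C with compounds delivered by pintool; ATP-coupled luminescence after 30 min at room temperature gave viability.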
A short description of experiment [18]: qHTS assay for cell viability of the p53RE-bla HCT-116 cell line (AID 743292). Note: % is set by controls: 0 for no effect and ±100 for the full control effect; nearly all actives have a fitted effect of over 55% in size. A digest of the protocol: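 ATP-based luminescence, 16 h compound exposure at 37 C, p53RE-bla HCT-116 cells at 4,000/well.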
Experiment [19] can be described thus: Cell Viability - LYMP2-013 (AID 970). Put shortly: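 Human lymphoblastoid cells, 2500/well, were preincubated 5 hr at 37 C, then treated with compounds for 24 hr at 37 C in complete medium. Intracellular ATP was read by CellTiter-Glo luminescence; AC50 from Hill-equation fits of concentration-response data.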
A short description of experiment [20]: Cell Viability - LYMP2-008 (AID 980). Note: % is set by controls: 0 for no effect and ±100 for the full control effect; nearly all actives have a fitted effect of over 60% in size. A digest of the protocol:
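Human lymphoblastoid cells (2500/well) were plated, held 5 hr at 37 C, then exposed to compounds for 24 hr at 37 C in complete medium. Intracellular ATP was read by CellTiter-Glo luminescence; AC50 from Hill-fitted concentration-response.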

The structures appear in SMILES notation. “And” between values parts separate entries of the source, which are not always exact repeats. Identical values can stand only once. Unmarked numbers belong to inactive results. Inconclusive results are not listed. The source made the active and inactive calls. Unless noted, calls come from the whole dose curve; as a rule, active = well fitted curve in the direction sought with a large enough effect; inconclusive = small, poorly fitted or top-dose-only effect, or another doubt; inactive = no such curve, though single readings can be large; an effect the other way counts as inactive or inconclusive.

Sequence of Peroxisome proliferator-activated receptor alpha (Homo sapiens) (Q07869 whole entry, looked up): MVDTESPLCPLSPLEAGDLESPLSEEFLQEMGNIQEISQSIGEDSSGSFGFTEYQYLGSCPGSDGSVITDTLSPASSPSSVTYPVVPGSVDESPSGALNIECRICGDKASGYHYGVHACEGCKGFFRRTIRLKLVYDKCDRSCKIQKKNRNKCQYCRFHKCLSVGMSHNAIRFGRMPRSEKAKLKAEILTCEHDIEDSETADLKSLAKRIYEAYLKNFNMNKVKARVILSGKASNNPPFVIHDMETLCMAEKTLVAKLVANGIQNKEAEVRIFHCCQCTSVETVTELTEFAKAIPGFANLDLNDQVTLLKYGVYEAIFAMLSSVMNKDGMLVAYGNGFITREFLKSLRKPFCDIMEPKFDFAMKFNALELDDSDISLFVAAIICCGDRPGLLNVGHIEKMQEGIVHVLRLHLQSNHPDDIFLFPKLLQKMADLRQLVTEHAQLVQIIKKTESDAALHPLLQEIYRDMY

Take `O=[N+]([O-])c1ccccc1CCl`: the outcome in [1], in [2], in [3], in [4], in [5] and in [6] was inactive. For the same compound, the call in [8] was inactive. For the same compound, the Potency entry in experiment [7], in experiment [9], in experiment [11], in experiment [12], in [13] and in experiment [14] was “inactive” throughout. Besides, the Potency entry in experiment [15] and in [18] was “inactive” in each case. Besides, the Potency in experiment [10] was 63.1 µM (active). Also, the max response in experiment [16] is -1.86%; in experiment [17] it was 2.01%.

In the case of `Cc1cc(C)cc(OP(=O)(Oc2cc(C)cc(C)c2)Oc2cc(C)cc(C)c2)c1`, the outcome in experiment [1], in experiment [2], in [3], in [4], in [6] and in [8] was inactive. The Potency result in [9], in experiment [19], in experiment [10], in [20], in experiment [11] and in experiment [12] was “inactive” throughout. For the same compound, the Potency entry in [13], in experiment [14], in [15] and in experiment [18] was “inactive” throughout. Also, the max response in [16] is -0.353%; in experiment [17] it was -21.5%.

Take `COC(=O)Nc1cccc(OC(=O)Nc2cccc(C)c2)c1`: the compound was called inactive in [1], in experiment [2], in experiment [3], in experiment [4], in [5] and in [6]. Besides, in [8], the call was inactive. The Potency entry in [7], in experiment [9], in experiment [19], in experiment [10], in experiment [20] and in [11] was “inactive” each time. Also, the Potency entry in experiment [12], in experiment [13], in [14], in [15] and in experiment [18] was “inactive” each time. Moreover, the max response was -6.94% in experiment [16] and -7.47% in [17].

For the compound `C=CC(=O)OC`, the compound was classed as inactive in experiment [1], in experiment [2], in experiment [3], in [4], in [5] and in [6]. In experiment [8], the compound was called inactive. For the same compound, the Potency result in [7], in experiment [9], in [19], in experiment [10], in experiment [20] and in [11] was “inactive” in each case. The Potency result in experiment [12], in experiment [13], in [14], in experiment [15] and in [18] was “inactive” in each case. Further, the max response is -1.74% in [16] and 4.03% in experiment [17].

On to `Oc1cccc(Cl)c1Cl`, for which the call in experiment [1], in [2], in experiment [3], in experiment [4], in experiment [5] and in [6] was inactive. In addition, the result in [8] was inactive. Besides, the Potency entry in experiment [7], in experiment [9], in experiment [19], in experiment [10], in experiment [20] and in experiment [11] was “inactive” each time. In addition, the Potency entry in [12], in experiment [13], in experiment [14], in experiment [15] and in experiment [18] was “inactive” throughout. The max response is -2.6% in [16] and -3.83% in experiment [17].

For `Cc1cc(N=Nc2ccccc2C)ccc1N`, the compound was called inactive in [1], in [2], in experiment [3], in [4], in experiment [5] and in experiment [6]. Also, the outcome in [8] was inactive. Also, the Potency entry in experiment [7], in experiment [9], in [19], in experiment [10], in [20] and in experiment [11] was “inactive” in each case. In addition, the Potency result in [12], in experiment [13], in experiment [14], in experiment [15] and in [18] was “inactive” each time. Further, the max response in experiment [16] is -6.65% and -1.39%; in experiment [17], -13.3% and -11.6%.

Consider `O=C(O)C(Br)CBr` (stereo unspecified), for which the compound was classed as inactive in experiment [1], in experiment [2], in experiment [3], in experiment [4], in [5] and in [6]. In [8], the outcome was inactive. The Potency entry in experiment [7], in [9], in [19], in experiment [10], in experiment [20] and in experiment [11] was “inactive” throughout. The Potency result in [12], in [13], in [14], in experiment [15] and in experiment [18] was “inactive” in each case. Besides, the max response is 1.03% in experiment [16] and -8.07% in [17].
